Drawing on PubChem BioAssay, this text covers composite z-score and z-score for five compounds.

Activity calls are given as the source filed them.

Assay [1] deals with PRMT1 (protein arginine N-methyltransferase 1). The assay is described as follows: PRMT1 binders on small-molecule microarrays, primary screen, biochemical, small-molecule microarray, 635 nm fluorescence (AID 1088).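 Note: binding of Prmt1 protein to compounds spotted on small-molecule microarray slides.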 As to conditions: small-molecule microarray binding, higher = more signal.
Assay [2] can be described thus: yeast growth modulation, basal conditions, primary screen, YJM789 clinical isolate, OD600, 24 h (AID 1089).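 Note: growth of clinical yeast isolate S. cerevisiae YJM 789 seeded 1000 cells per well; test concentration not given here.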 The settings on record: S. cerevisiae YJM789 growth, higher = more signal, called active from +8 up or from −8 down.
Assay [3] in a line: fission yeast growth modulation, primary screen, strain 972, OD600, 24 h, no modulator (AID 1090).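 Note: basal condition with compound alone and no growth modifier present; test concentration not given here.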 As to conditions: S. pombe 972 growth, higher = more signal, called active from +8 up or from −8 down.
Assay [4] can be described thus: S. cerevisiae growth modulation with rapamycin, primary screen, strain BY4716, OD600, 96 h (AID 1091). Note: test concentration not given here. The settings on record: higher = more signal, called active from +8 up or from −8 down.
Assay [5] deals with Torsin-1A-interacting protein 2 (Homo sapiens) (UniProt Q8NFQ8). Put plainly: LULL1 binders on small-molecule microarray, primary screen, cell lysate, human LULL1 lysate, 635/667 nm fluorescence (AID 1092).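 Note: probe is lysate of COS7 cells overexpressing human LULL1; score merges per-feature 667 nm fluorescence with signal-to-noise.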 As to conditions: hLULL1 lysate binding, 635 nm fluorescence, higher = more signal.
Torsin-1A-interacting protein 2 (Homo sapiens), sequence (Q8NFQ8 whole entry, looked up): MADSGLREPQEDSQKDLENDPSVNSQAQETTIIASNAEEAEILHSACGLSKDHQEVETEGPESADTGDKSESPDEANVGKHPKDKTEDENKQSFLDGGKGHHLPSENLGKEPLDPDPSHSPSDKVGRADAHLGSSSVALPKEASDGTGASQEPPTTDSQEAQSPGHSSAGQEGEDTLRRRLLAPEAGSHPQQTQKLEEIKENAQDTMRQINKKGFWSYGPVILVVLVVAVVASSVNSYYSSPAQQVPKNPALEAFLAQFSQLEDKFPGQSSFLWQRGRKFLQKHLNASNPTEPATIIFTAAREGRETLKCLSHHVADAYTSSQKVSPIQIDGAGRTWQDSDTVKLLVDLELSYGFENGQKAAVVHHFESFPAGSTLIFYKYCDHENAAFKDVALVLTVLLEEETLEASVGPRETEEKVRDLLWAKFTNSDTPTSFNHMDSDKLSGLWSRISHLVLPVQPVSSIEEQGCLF
Assay [6] is described as follows: E. coli growth modulation, two-sided OD650, primary screen, E. coli filamentation project, strain DRC41, 24 h (AID 1093).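 Note: MC1000 strain lacking acrAB efflux and sulA so SOS filamentation is blocked; test concentration not given here.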 The settings on record: OD650, 24 h, higher = more signal, called active from +8 up or from −8 down.
Assay [7] in a line: small-molecule microarray binders of probe aLefty2, primary screen, biochemical, biotinylated probe, 635/667 nm fluorescence (AID 1094).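 Note: score merges spot fluorescence near 667 nm with spot signal-to-noise ratio.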 The settings on record: higher = more signal.
Assay [8] concerns Noggin (protein binding on small-molecule microarray). Put plainly: Noggin binders on small-molecule microarray, primary screen, biochemical, 635/667 nm fluorescence (AID 1095).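 Note: score merges 667 nm feature fluorescence with signal to noise over triplicate slides.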 The settings on record: 635 nm fluorescence, higher = more signal.
Assay [9] has as its target Neurogenic locus notch homolog protein 3 (Homo sapiens) (UniProt Q9UM47). Put plainly: NOTCH3 binders on small-molecule microarray, primary screen, biochemical, 635/667 nm fluorescence (AID 1096). As to conditions: NOTCH3 binding, 635 nm fluorescence, higher = more signal.
Assay [10] in a line: small-molecule microarray binders of probe aEGFR, primary screen, biochemical, biotinylated probe, 635/667 nm fluorescence (AID 1097).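 Note: probe is a biotinylated anti-EGFR antibody binding compounds printed on slides; score combines fluorescence near 667 nm and signal to noise of each spot.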 As to conditions: higher = more signal.
The test system of assay [11] is Plasmodium falciparum Sir2 (PF13_0152, Sir2A). The assay is described as follows: pfSir2 binders on small-molecule microarrays, primary screen, biochemical, small-molecule microarray, 635 nm fluorescence (AID 1098).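 Note: score merges spot fluorescence intensity with its signal-to-noise ratio.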 The settings on record: small-molecule microarray binding, fluorescence 635 nm; higher = more signal.
Assay [12] can be described thus: small-molecule microarray binders of probe aDKK1, primary screen, biochemical, biotinylated probe, 635/667 nm fluorescence (AID 1099).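 Note: score merges 667nm spot fluorescence with signal to noise across triplicate slides; reference of the scale not given here.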 The settings on record: higher = more signal.
Assay [13] is described as follows: small-molecule microarray binders of probe aCHRDL2, primary screen, biochemical, biotinylated probe, 635/667 nm fluorescence (AID 1100). As to conditions: higher = more signal.
Assay [14] is described as follows: splicing luciferase reporter signal modulators, primary screen, spliceosome inhibition project, cell-based, HEK293, splice +/- reporter (AID 1101).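 Note: HEK293 cells carrying a splicing-competent luciferase reporter gene; test concentration not given here.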 The settings on record: luminescence, 24 h, higher = more signal, called active from +8 up or from −8 down.
Assay [15] addresses Fibroblast growth factor 10 (Homo sapiens) (UniProt O15520). Put plainly: FGF10 binders on small-molecule microarrays, primary screen, biochemical, small-molecule microarray, 635 nm fluorescence (AID 1102). As to conditions: FGF10 binding, fluorescence 635 nm, higher = more signal.
Assay [16] relates to glycogen synthase kinase-3 (GSK3A per assay name; protocol says GSK3B). The assay is described as follows: GSK3 binders on small-molecule microarrays, primary screen, biochemical, small-molecule microarray, 635 nm fluorescence, GSK3A (AID 1103). Note: the record names both GSK3A and GSK3B. The settings on record: small-molecule microarray binding, fluorescence 635 nm; higher = more signal.
Assay [17] addresses Epidermal growth factor receptor (Homo sapiens) (UniProt P00533). The assay is described as follows: EGFR binders on small-molecule microarrays, primary screen, biochemical, small-molecule microarray, 635 nm fluorescence (AID 1104).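 Note: score merges 667 nm emission intensity with spot signal to noise over triplicate slides.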 The settings on record: EGFR binding, higher = more signal.
Assay [18] addresses Follistatin-related protein 3 (Homo sapiens) (UniProt O95633). Put plainly: FSTL3 binders on small-molecule microarrays, primary screen, biochemical, small-molecule microarray, 635 nm fluorescence (AID 1105).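 Note: score merges emission near 667 nm and signal to noise per printed spot across three slides.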 As to conditions: FSTL3 binding, higher = more signal.
The target of assay [19] is Dickkopf-related protein 1 (Homo sapiens) (UniProt O94907). Put plainly: DKK1 binders on small-molecule microarrays, primary screen, biochemical, small-molecule microarray, 635 nm fluorescence scan (AID 1106).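 Note: score merges emission near 667 nm with signal to noise over three replicate slides.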 As to conditions: DKK1 binding, higher = more signal.
Dickkopf-related protein 1 (Homo sapiens), sequence (O94907 whole entry, looked up): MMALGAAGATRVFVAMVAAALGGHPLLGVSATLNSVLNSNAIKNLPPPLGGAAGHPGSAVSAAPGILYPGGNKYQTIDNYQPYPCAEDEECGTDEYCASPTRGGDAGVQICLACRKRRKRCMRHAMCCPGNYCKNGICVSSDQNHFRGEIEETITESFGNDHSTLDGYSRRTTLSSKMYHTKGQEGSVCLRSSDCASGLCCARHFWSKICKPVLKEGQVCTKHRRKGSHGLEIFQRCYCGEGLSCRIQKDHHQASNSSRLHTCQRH
Assay [20] concerns Inhibin beta A chain (activin A). The assay is described as follows: INHBA (activin A) binders on microarrays, primary screen, biochemical, small-molecule microarray, 635 nm fluorescence scan (AID 1107).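 Note: mouse activin A protein probed at 4.33 µg/mL on printed slides; score merges bound-protein fluorescence near 667 nm with spot signal-to-noise.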 The settings on record: small-molecule microarray binding, higher = more signal.

Epidermal growth factor receptor (Homo sapiens), sequence (P00533 whole entry, looked up): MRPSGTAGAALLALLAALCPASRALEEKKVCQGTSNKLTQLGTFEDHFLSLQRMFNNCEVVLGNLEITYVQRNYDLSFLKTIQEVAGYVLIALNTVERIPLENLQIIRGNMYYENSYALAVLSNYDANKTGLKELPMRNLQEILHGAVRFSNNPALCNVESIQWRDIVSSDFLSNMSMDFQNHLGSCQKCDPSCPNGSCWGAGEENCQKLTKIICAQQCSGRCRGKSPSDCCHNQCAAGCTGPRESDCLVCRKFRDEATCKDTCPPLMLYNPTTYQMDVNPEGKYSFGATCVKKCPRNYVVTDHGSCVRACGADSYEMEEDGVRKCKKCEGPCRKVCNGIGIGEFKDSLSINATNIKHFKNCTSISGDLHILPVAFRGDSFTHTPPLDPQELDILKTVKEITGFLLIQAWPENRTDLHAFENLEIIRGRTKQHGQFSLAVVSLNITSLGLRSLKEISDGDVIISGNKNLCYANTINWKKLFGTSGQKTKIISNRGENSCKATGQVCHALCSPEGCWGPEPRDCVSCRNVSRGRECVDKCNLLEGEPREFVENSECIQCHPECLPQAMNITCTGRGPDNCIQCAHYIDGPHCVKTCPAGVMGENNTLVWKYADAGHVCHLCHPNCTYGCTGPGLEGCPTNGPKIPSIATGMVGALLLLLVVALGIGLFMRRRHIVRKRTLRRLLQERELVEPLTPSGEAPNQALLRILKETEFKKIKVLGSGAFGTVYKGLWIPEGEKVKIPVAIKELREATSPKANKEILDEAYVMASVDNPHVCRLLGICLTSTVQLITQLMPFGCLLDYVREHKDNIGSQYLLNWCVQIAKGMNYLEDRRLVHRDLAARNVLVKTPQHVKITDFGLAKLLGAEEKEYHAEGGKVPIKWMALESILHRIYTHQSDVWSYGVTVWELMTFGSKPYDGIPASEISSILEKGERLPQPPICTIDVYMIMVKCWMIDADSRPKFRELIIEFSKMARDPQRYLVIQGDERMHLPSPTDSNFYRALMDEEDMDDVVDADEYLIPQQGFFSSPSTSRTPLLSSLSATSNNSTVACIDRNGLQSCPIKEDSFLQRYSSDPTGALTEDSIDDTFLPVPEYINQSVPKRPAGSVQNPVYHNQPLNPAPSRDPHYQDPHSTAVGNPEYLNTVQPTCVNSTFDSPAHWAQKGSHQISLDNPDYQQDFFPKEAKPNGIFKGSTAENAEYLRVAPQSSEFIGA
Follistatin-related protein 3 (Homo sapiens), sequence (O95633 whole entry, looked up): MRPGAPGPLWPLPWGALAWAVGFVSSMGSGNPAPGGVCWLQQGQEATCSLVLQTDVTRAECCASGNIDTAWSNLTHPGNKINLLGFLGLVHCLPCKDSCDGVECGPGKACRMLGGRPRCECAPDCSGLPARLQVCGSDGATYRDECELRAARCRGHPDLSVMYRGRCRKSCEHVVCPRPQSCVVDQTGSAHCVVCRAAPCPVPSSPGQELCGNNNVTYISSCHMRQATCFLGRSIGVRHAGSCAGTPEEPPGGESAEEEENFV
Fibroblast growth factor 10 (Homo sapiens), sequence (O15520 whole entry, looked up): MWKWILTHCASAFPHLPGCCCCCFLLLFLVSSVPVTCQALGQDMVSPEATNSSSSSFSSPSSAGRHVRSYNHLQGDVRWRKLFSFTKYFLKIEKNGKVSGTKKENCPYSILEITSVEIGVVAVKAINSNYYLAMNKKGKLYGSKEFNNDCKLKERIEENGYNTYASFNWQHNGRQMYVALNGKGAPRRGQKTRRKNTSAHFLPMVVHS
Neurogenic locus notch homolog protein 3 (Homo sapiens), sequence (Q9UM47 whole entry, looked up): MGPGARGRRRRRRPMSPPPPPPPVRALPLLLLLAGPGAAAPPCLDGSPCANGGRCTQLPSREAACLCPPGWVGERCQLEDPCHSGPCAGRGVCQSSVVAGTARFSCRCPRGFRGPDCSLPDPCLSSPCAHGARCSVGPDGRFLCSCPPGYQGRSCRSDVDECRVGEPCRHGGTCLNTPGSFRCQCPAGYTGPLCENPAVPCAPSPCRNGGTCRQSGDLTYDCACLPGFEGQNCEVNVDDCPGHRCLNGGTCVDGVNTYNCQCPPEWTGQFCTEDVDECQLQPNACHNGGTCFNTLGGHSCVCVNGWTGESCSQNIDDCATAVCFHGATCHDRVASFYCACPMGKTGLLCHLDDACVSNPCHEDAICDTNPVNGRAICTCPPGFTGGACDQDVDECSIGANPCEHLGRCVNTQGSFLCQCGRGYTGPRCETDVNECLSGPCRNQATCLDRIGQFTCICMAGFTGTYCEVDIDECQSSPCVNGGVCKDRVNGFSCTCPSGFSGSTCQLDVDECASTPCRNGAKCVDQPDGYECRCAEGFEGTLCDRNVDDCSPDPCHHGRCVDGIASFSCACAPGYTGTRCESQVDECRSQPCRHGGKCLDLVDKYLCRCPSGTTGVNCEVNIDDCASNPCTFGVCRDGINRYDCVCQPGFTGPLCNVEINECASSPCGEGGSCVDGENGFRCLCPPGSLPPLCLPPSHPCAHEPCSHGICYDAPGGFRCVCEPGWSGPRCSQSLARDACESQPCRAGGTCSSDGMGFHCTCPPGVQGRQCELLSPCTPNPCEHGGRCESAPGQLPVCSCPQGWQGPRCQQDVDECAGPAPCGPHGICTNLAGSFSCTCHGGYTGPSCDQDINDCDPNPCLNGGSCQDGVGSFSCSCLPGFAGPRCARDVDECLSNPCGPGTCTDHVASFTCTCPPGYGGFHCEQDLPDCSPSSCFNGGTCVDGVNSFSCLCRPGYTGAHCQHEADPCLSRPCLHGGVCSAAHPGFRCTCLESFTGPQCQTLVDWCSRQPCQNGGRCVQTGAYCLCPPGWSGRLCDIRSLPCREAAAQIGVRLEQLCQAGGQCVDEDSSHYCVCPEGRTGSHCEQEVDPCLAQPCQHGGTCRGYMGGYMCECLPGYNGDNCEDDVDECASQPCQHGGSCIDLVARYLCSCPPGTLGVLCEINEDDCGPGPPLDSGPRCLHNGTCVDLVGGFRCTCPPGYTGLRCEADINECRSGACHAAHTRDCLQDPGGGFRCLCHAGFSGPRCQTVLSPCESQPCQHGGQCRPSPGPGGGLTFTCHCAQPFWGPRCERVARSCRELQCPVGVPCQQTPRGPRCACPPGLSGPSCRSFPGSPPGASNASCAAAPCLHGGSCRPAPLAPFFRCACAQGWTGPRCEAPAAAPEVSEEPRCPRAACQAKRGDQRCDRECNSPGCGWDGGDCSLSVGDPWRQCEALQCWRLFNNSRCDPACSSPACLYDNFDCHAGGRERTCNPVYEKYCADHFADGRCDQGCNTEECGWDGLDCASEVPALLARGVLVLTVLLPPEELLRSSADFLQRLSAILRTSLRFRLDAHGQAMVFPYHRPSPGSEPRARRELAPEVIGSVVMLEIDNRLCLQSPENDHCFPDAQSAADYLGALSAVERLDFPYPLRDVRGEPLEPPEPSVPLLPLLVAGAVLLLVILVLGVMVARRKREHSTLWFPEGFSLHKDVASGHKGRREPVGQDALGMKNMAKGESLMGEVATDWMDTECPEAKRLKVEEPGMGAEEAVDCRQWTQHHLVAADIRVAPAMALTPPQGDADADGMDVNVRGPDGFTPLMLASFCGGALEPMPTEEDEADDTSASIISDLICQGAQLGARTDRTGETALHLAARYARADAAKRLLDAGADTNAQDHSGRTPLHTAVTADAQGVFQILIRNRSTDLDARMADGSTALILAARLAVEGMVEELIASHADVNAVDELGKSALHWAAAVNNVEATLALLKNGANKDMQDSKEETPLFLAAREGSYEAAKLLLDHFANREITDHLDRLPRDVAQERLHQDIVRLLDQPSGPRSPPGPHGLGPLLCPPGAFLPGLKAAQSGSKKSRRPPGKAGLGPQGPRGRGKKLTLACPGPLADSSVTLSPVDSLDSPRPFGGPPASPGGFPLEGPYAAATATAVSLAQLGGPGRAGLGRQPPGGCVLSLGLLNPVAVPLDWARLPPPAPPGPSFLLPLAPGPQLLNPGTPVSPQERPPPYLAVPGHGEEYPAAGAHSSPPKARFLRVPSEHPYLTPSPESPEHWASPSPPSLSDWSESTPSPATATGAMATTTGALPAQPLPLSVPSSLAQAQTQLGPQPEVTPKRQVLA

In the case of `C=C(CCCC)C(=O)CC[C@@H](OC(=O)c1ccccc1-c1ccccc1C(=O)O)c1cccc(OCCO)c1`, the composite z-score was 1.53 in assay [1]; 0.13 in assay [5]; -0.31 in assay [7]; 1.06 in assay [8]; 0.675 in [9]; -0.287 in assay [10]. The composite z-score in assay [11] is 1.13; in assay [12], -0.302; in assay [13] it was -0.353; in [15] it was 0.946; in [16], 0.297; in [17] it was -0.0833. Also, the values for the composite z-score in assay [18], in assay [19] and in assay [20] were 0.556, 0.339 and 1.2, respectively. The z-score in assay [2] is 0.299 (inactive); in assay [3], -0.694 (inactive); in assay [4] it was -0.541 (inactive); in assay [6], 0.169 (inactive); in assay [14], 2.89 (inactive).
In the case of `C=CC[C@@]1(C(=O)N2CCCCC2)N=C(c2ccc(OCCCO)cc2)O[C@@H]1c1ccccc1`, the composite z-score is 1.56 in [1]; 3.06 in [5]; 0.361 in assay [7]; 1.14 in assay [8]; 0.5 in [9]; 0.0222 in [10]. For the same compound, the composite z-score in [11] was found to be 1.53; in [12], 0.833; in [13], 0.613; in assay [15], 0.497; in assay [16], 1.29; in [17], 0.0106. Moreover, the composite z-score was -0.0325 in [18], -0.717 in assay [19] and 0.823 in assay [20]. Besides, the z-score is -2.83 (inactive) in assay [2]; -5.65 (inactive) in [3]; -1.18 (inactive) in assay [4]; 0.868 (inactive) in assay [6]; 0.411 (inactive) in assay [14].
On to `NC(=O)NCC#Cc1ccc2c(c1)[C@]1(C(=O)N2)[C@H](C(=O)Nc2nc3ccccc3s2)[C@H]2C(=O)O[C@H](c3ccccc3)[C@H](c3ccccc3)N2[C@@H]1c1ccc(O)cc1`, for which the composite z-score in [1] is 1.41; in [5], -0.569; in assay [7], 0.14; in assay [8] it was 0.614; in assay [9] it was 1.05; in assay [10] it was -0.0701. Further, the composite z-score in assay [11] turned out to be 0.726; in assay [12], 0.636; in assay [13], 0.212; in assay [15] it was 1; in assay [16] it was 0.163; in assay [17], 0.278. Further, the composite z-score in [18] stood at 0.53; in assay [19], 0.246; in [20], 0.744. Moreover, the z-score in assay [2] was 3.89 (inactive); in assay [3], 3.26 (inactive); in assay [4], 7.47 (inactive); in assay [6], 2.01 (inactive); in assay [14], 0.232 (inactive).
For `C=C(COC)/C(=C/C[C@@H](OC(=O)c1ccncc1)c1ccc(OCCO)cc1)c1cnc2ccccc2c1`, the composite z-score in assay [1] was 1.54; in [5], 2.55; in assay [7] it was -0.0802; in assay [8] it was 1.54; in assay [9], 1.01; in assay [10], -0.0531. In addition, the composite z-score in [11] is 0.212; in assay [12], 0.0923; in assay [13], -0.0001; in [15] it was 1.46; in assay [16], 1.3; in assay [17] it was 1.35. In addition, the composite z-score in [18] came to 1.58; in assay [19], 0.99; in assay [20], 1.95. Also, the z-score in assay [2] is -2.16 (inactive); in assay [3] it was -1.05 (inactive); in [4] it was -0.263 (inactive); in assay [6], 1.12 (inactive); in assay [14], -0.275 (inactive).
With `NCCCCCCNC(=O)[C@@H]1C[C@@H]2C(=O)N3CCC[C@H]3C(=O)N2[C@@H]1c1ccc(O)cc1`, the composite z-score in assay [1] was 1.25; in [5], 2.02; in [7], -0.0912; in [8] it was 1.58; in assay [9], 0.494; in [10] it was -0.0568. For the same compound, the composite z-score in [11] came out at 1.27; in assay [12] it was 0.0265; in [13], 0.0978; in [15], 1.01; in [16] it was 1.3; in assay [17], 0.235. The values for the composite z-score in [18], in assay [19] and in assay [20] were 0.318, 1.02 and 0.123, respectively. Moreover, the z-score was -0.723 (inactive) in assay [2]; -1.22 (inactive) in assay [3]; -0.476 (inactive) in assay [4]; -1.03 (inactive) in [6]; 0.364 (inactive) in [14].
